From PubChem
Compounds with a hit are over-represented: about 15% of the library has one in this group of screens.
DT40 TDP1 no CPT: qHTS for Inhibitors of human tyrosyl-DNA phosphodiesterase 1 (TDP1): qHTS in cells in absence of CPT. DT40 Tdp1-/- hTDP1 cells, no CPT, ATP luminescence, 48 h. Potency, µM (highest dose often 46.2 µM), without a hit: at the top dose activity change, negative = growth inhibition, usual class: inhibitors. 15% of 420,000 active; note: nearly all actives have a fitted effect of over 55% in size
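DT40 Tdp1-/-;hTDP1 cells, no CPT (DMSO vehicle only), 400 cells/well; compounds pin-transferred; ≥48 hr, 37 °C; CellTiter-Glo 30 min RT dark, luminescence read.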
DT40 TDP1 CPT: DT40-hTDP1 cell growth loss with CPT; chicken DT40 Tdp1-/-;hTDP1 cells + 20 nM CPT, ATP luminescence, 48 h; Potency, µM (top dose mostly 46.2 µM), for inactives: at the top dose activity change, negative = growth inhibition, actives largely listed as inhibitors; 12% of 420,000 active; note: nearly all actives have a fitted effect of over 55% in size
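Chicken DT40 Tdp1-/- cells stably complemented with human TDP1 were seeded at 400 cells/well in medium containing 20 nM camptothecin, exposed to pin-transferred compounds, and grown at 37 °C for at least 48 hr. Viability was read as ATP luminescence.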
ALOX12 inh: ALOX12 (human) lipoxygenase inhibition | Potency, µM (top dose mostly 108 µM), without a hit: top-dose activity change, negative = inhibition, actives largely listed as inhibitors | 1.1% of 580,000 active | purified 12hLO, xylenol orange hydroperoxide absorbance | P18054
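Hydroperoxide product was detected by ferrous iron/xylenol orange as the 573 to 405 nm absorbance ratio. Arachidonic acid at 40 uM (final) was turned over for 30 min at room temperature by 150 nM human 12hLO, pH 7.0 Hepes buffer, after 15 min compound preincubation.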
ELG1 repair inh: blocks ELG1-dependent DNA repair in HEK293T cells. AID 504467. 2.3% of 330,000 active. Potency, µM (highest dose often 46.1 µM), inactives show at the highest dose activity change, negative = inhibition, hits mostly inhibitors. HEK293T ELG1-luciferase reporter, luminescence, 16 h; DNA damage induced by 5-fluorouridine; note: nearly all actives have a fitted effect of over 55% in size
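DMSO vehicle served as the neutral condition. Each well held 2,000 cells given 5-fluorouridine plus compound; after 16 hr at 37 °C/5% CO2, ONE-Glo was added and luciferase measured 30 min later.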
VP16 counter: inhibits Gal4-VP16 luciferase reporter, ROR gamma counter-screen; Drosophila S2 Gal4-VP16 UAS-luciferase, luminescence, 20 h; Potency, µM (doses to about 53.6 µM), without a hit: at the top dose activity, negative = inhibition, actives largely listed as inhibitors; 3.5% of 310,000 active; AID 2546;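 note: Gal4-VP16 expression switched on by copper sulfate through the metallothionein promoter; nearly all actives have a fitted effect of over 50% in size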
RORgamma inh: blocks mouse ROR gamma transcriptional activity; P51450; Drosophila S2 Gal4-RORgamma UAS-luciferase reporter, 20 h; Potency, µM (highest dose often 53.6 µM), inactives show at the highest dose activity change, negative = inhibition, usual class: inhibitors; 5.4% of 310,000 active; AID 2551; note: nearly all actives have a fitted effect of over 60% in size
Target sequence (P51450 whole entry, looked up, the tested form may be a part): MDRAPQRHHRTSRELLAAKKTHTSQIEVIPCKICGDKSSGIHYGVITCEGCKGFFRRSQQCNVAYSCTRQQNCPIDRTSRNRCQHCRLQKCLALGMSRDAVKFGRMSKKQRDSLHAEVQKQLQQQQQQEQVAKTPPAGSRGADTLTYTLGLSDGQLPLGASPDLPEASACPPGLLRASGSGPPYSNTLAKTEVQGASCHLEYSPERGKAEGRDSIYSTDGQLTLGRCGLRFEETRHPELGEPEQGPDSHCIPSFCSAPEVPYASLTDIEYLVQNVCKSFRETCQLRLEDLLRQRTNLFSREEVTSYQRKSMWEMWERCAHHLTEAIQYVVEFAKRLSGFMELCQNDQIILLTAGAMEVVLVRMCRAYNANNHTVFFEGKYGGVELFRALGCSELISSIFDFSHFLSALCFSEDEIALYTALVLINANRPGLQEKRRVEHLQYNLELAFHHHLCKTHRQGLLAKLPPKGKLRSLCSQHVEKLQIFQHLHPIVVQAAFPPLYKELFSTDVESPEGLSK
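A Gal4/UAS one-hybrid system in insect cells: metallothionein-promoter Gal4–ROR gamma fusion plus Photinus luciferase reporter. Copper sulfate 700 uM final, 20 hr ambient incubation, luminescent detection after 10 min with reagent.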
The depositor's hits bear a star; i = inactive; ? = inconclusive; . = no result given; [ ] = remark or other dose. Calls come from the whole dose curve; as a rule, active = well fitted curve in the direction sought with a large enough effect; inconclusive = small, poorly fitted or top-dose-only effect, or another doubt; inactive = no such curve, though single readings can be large; an effect the other way counts as inactive or inconclusive. % is set by controls: 0 for no effect and ±100 for the full control effect; potency is the fitted concentration of half-maximal effect.

SMILES	DT40 TDP1 no CPT	DT40 TDP1 CPT	ALOX12 inh	ELG1 repair inh	VP16 counter	RORgamma inh
COc1ccc(N2CCN(C(=O)CNC(=O)Cc3ccc(Cl)cc3)CC2)cc1	5.8µM*	5.17µM*	31.6µM*	-17.6%	-3.4%	-6.6%
COc1ccc(CNC(=S)Nc2ccccc2)cc1	-6.1%	18.7%	0.0%	20.8%	10µM*	7.08µM*
Cc1ccc(C)c(C(C)NC(=O)CC(C)(C(=O)O)c2ccccc2)c1 (configuration not stated)	.	.	1.8%	.	.	.
COCCOc1cc(Nc2nnc(C(F)(F)F)s2)c(Cl)cc1Cl	-28.4%	-27.9%	45.3%	6.51µM*	-5.1%	0.0%
CSc1ccccc1OCc1cc(C(=O)N(C)Cc2ccc3nsnc3c2)no1	-28.2%	?	-18.3%	?	-17.2%	-28.0%
COc1cccc(NC(=O)NCc2ccc3c(c2)CCN3C(=O)c2ccccc2)c1	?	?	-25.7%	.	.	.
COc1ccc(Cl)cc1NC(=O)c1c(NCc2cccnc2)sc2c1CCC(C)C2 (configuration not stated)	4.61µM*	3.66µM*	?	.	.	.
O=C(Cn1cc(S(=O)(=O)Cc2cccc(Cl)c2)c2ccccc21)Nc1ccccc1C(F)(F)F	?	13µM*	-12.0%	.	.	.
O=c1nc2sc3ccccc3n2c(=O)n1-c1ccc(Cl)cc1	20.6µM*	?	0.0%	?	24.5%	19.3%
COc1cccc(-c2cnc(C(O)c3ccc(F)cc3)[nH]2)c1 (configuration not stated)	-11.5%	-11.9%	-4.9%	.	.	.
Cn1c(CC(=O)Nc2cccc(C(F)(F)F)c2)nnc1SCC(=O)c1ccc(C#N)cc1	.	.	17.1%	.	.	.
COc1ccc(/C=N/OC(=O)Nc2ccccc2OC)cc1	1.64µM*	1.46µM*	1.2%	?	-10.4%	-17.1%
CCCC(=O)Nc1nc2ccc(OC)cc2s1	?	14.6µM*	-1.3%	?	?	-38.6%
N#CC(C#N)=C1C=C(c2ccccc2)OC2=C1CCCC2	.	.	5.2%	.	.	.
CN(C)CCOc1nc(-c2ccccc2)nc2c1oc1ccccc12	23.1µM*	?	40.5%	-8.8%	?	-37.2%
O=C1NC[C@H](Cc2ccc(O)cc2)N(C[C@@H]2CCCN2C[C@H](Cc2ccccc2)N2C[C@H](Cc3ccc(O)cc3)N(CC3CCCCCC3)C(=O)C2=O)C1=O	?	?	25.1µM*	.	.	.
NC(=O)C(NC(=O)NCC(F)(F)F)C(N)=O	.	.	23.9%	.	.	.
CCOC(=O)c1cnc(-c2ccccc2)nc1Oc1ccc(Cl)c(Cl)c1	-4.5%	-4.4%	18.4%	-3.0%	4.4%	-21.5%
O=C(NCc1ccc(OC(F)(F)F)cc1)C1CC2Cn3c(nc4ccccc43)C2N1Cc1ccccc1 (configuration not stated)	?	?	5.8%	-12.5%	-1.2%	-16.7%
CC(C)(C)CN1CCOC[C@H]1c1ncc(-c2ccc(S(C)(=O)=O)cc2)[nH]1	.	.	6.0%[176 µM]	.	.	.
CC(=O)Oc1ccc(-c2cccc(C(=O)OCC(=O)Nc3ccccc3Oc3ccccc3)c2)cc1	18.4µM*	-26.8%	24.7%	?	-10.8%	-1.5%
CC(=O)c1sc(NC(=O)CCS(=O)(=O)c2ccc(C)cc2)nc1C	18.4µM*	9.2µM*	2.1%	10.3%	.	.
CN(C)CCCN(C(=O)c1ccc(Cl)s1)c1nc2cc3c(cc2s1)OCO3	?	?	-5.6%	?	?	0.0%
O=C(C(=O)N1CCN(S(=O)(=O)c2ccc(C(F)(F)F)cc2)CC1)c1cccc(C(F)(F)F)c1	.	.	-4.0%	.	.	.
CC(C)=CCC/C(C)=C/Cc1c(O)ccc(C(=O)/C=C/c2ccc(O)cc2)c1O	20.6µM*	?	0.7%	-1.1%	?	-0.9%
SMILES	DT40 TDP1 no CPT	DT40 TDP1 CPT	ALOX12 inh	ELG1 repair inh	VP16 counter	RORgamma inh
CCOc1ccc(-c2ccnc(N3CCC(NC(C)=O)CC3)n2)cc1C(=O)O	.	.	24.9%	.	.	.
CN(C(=O)COC(=O)CN1C(=O)C2CC=CCC2C1=O)c1ccccc1 (configuration not stated)	-9.1%	-6.4%	-58.4%	?	.	.
O=C(Nc1ccccc1Cl)c1cc(C2CCCN(C(=O)c3ccccc3)C2)on1 (configuration not stated)	?	18.4µM*	-7.2%	.	.	.
CC(C)(C)c1ccc(C(=O)N2CCC2(C)C(=O)NCc2cccs2)cc1 (configuration not stated)	0.651µM*	6.51µM*	0.1%	.	.	.
CCOC(=O)c1cnc2c(c(C)nn2C)c1Oc1ccc(Cl)cc1	?	16.4µM*	?	?	-8.4%[0.365 µM]	3.3%
Cc1ccc(S(=O)(=O)N/N=C/c2cccn2-c2ccc(Cl)cc2)cc1	-20.7%	?	?	?	-10.6%	19.0%
CCCC(=O)Nc1nc2ccc(NC(=O)c3ccc(Br)o3)cc2s1	23.1µM*	?	46.9%	?	?	9.7%
Cc1nn(Cc2ccccc2)c(C)c1C(=O)OCC(=O)c1cc(C)n(C2CC2)c1C	18.4µM*	23.1µM*	8.1%	?	-5.5%	7.4%
CCOc1ccc(-c2[nH]ncc2-c2csc(C)n2)c(O)c1	-28.5%	-23.7%	-1.7%	-14.2%	?	?
Cc1ccc(C(=O)NNC(=O)COC(=O)c2ccccc2SCc2ccc(C#N)cc2)cc1	.	.	32.0%	.	.	.
O=C(N/N=C/c1c[nH]c2ccccc12)c1cccc([N+](=O)[O-])c1	-28.6%	4.0%	-1.4%	-14.1%	?	12.6µM*
COc1cccc(NC(=O)CCC2CCN(C(=O)c3ccccc3)CC2)c1	.	.	44.8%	.	.	.
O=c1cc(-c2ccccc2Cl)oc2c(NS(=O)(=O)c3ccccc3OC(F)(F)F)ccc(O)c12	?	20.6µM*	?	?	?	?
COc1ccc(-c2ccc3c(c2)C(=O)N2CC[C@H](NS(=O)(=O)c4cccs4)[C@H]2C(=O)N3)cc1	.	.	31.0%	.	.	.
COc1ccc(N2CCN(c3ncnc4onc(C)c34)CC2)cc1	16.4µM*	20.6µM*	-9.0%	.	.	.
O=C(c1cnc(Cc2c[nH]c3ccccc23)c(I)c1)N1CCN(Cc2ccccc2)CC1	.	.	-7.6%	.	.	.
N#Cc1ccc(C23CC4(C2)[C@H](CN(P(=O)(c2ccccc2)c2ccccc2)[C@@H]4c2ccccc2)C3c2ccc(Cl)nc2)cc1 (some centres not stated)	?	23.1µM*	.	?	-5.9%	35.7%
COc1cccc(Oc2c(C)oc3cc(OCC(N)=O)ccc3c2=O)c1	.	.	-1.1%	.	.	.
CCCCn1c(C)nc2cc(S(=O)(=O)N3CCOCC3)ccc21	-24.9%	-27.4%	-5.6%	22.1%	.	.
CC(C)NC(=O)C(=O)Nc1cccc(C(=O)c2nccn2C)c1	.	.	21.7%	.	.	.
Cc1csc(NC(=O)CSc2nnc(-c3ccccc3)o2)n1	-17.8%	-10.2%	-0.5%	?	-15.3%	?
COc1ccccc1-c1cc(NC(=O)C(C)SC)n[nH]1 (configuration not stated)	.	.	17.1%	.	.	.
